Here are results for 89 molecules from PubChem BioAssay AID463173 (ICCB-Longwood Screening Facility, Harvard Medical School, 2010).

The whole screen tested about 52,000 compounds, of which about 4,300 (8.3%) were called active. What follows is part of a selection rich in actives, with near analogues and random picks from the rest. Values without a mark were called inactive. Rule as the data show it: active = survival mostly below about 52% (no sharp cut-off); inactive = mostly above about 56%.

The test relates to DeltatarO mutant. The test can be described thus: growth inhibition of S. aureus wild type versus tarO mutant, primary screen, teichoic acid synthesis inhibitors, RN4220, OD600 (AID 463173). Particulars: OD600, 18 h, active compounds read low, screened at 18.75 µg/mL (by protocol).
On to `O=c1cc2nc(-c3ccccc3)nc(SCc3cccc(Br)c3)n2[nH]1`, for which the survival was 98%.
On to `Cc1ccc(F)cc1NC(=O)CCSc1nc(-c2ccco2)cc(C(F)(F)F)n1`, for which the survival was 48%.
Take `Cc1ccc(OCC(=O)N(Cc2ccc(Cl)cc2)Cc2ccco2)cc1C`: the survival was 58%.
Consider `O=C(NCCc1nc2ccccc2n1Cc1ccccc1F)c1ccc(F)cc1`, for which the survival is 81%.
For `Cc1oc(CC(C)C)cc1C(N)=O`, the survival was 100%.
With `CCC(CC)C(=O)Nc1cccc(-c2nc3cccnc3s2)c1`, the survival was 80%.
On to `CCc1ccccc1NC(=O)CCS(=O)(=O)c1cccc2nonc12`, for which the survival is 74%.
As for `Cc1ccc(CCNC(=O)c2ccc3c(c2)nc2n3CCOC2)cc1`, the figure is 86%; as for `CCC(=O)N1CCc2cc(Br)cc(S(=O)(=O)N3CCC(C(=O)Nc4ccccc4F)CC3)c21`, 43% (active); as for `COc1ccc(CNC(=O)c2cc(-c3ccc(OC)cc3)on2)cc1`, 210%.
With `O=C(NCc1ccc(F)cc1)c1ccc(NC(=O)N2CC3CCCN3c3ccccc32)cc1` (centres undefined) the figure was 113%.
As for `CCOc1ccccc1Nc1sc(C(=O)c2ccccc2)c(N)c1C(=O)NCCc1ccccc1`, the survival is 99%.
Take `Cc1ccc(CSc2ccc(-c3cccs3)nn2)cc1`: the survival is 89%.
Turning to `CCOC(=O)c1sc2ncn(CC(=O)Nc3ccc(C)cc3Br)c(=O)c2c1C`, the survival was 66%.
As for `O=C(CN1C(=O)CCn2nc(-c3ccccc3)cc21)NCc1ccc(Cl)cc1`, the survival was 0% (active).
Take `CC(=O)c1cccc(Nc2cc(C)nc3nc(Cc4ccccc4)nn23)c1`: the survival was 62%.
Regarding `O=C(NCc1ccc(Cl)cc1)C1CCN(C(=O)c2cnn(-c3ccccc3)c2-n2cccc2)CC1`, the survival is 65%.
Take `O=C(CC(c1cccs1)N1Cc2ccccc2C1=O)Nc1ccccc1F` (centres undefined): the survival is 78%.
As for `O=C(c1cccnc1)N1CCN(CCN2C(=O)C3C4C=CC(C4)C3C2=O)CC1` (centres undefined), the survival is 89%.
As for `COc1cccc(CNC(=O)c2cc3c(=O)oc4ccc(C)cc4c3s2)c1`, the figure is 73%; as for `COc1ccc(CCCc2nnc(SCC(=O)Nc3cc(F)ccc3C)o2)cc1`, 64%.
Regarding `COc1cc(C)ccc1OCCCn1c(-c2ccc(Cl)cc2)nc2ccccc2c1=O`, the survival was 62%.
For the molecule `CCC1(c2ccccc2)NC(=O)NC1=O` (centres undefined), the survival was 98%.
Take `O=C(COc1ccccc1)OCc1cc(=O)n2nc(-c3cccs3)sc2n1`: the survival was 88%.
On to `CC(C)c1cnc2c(c1SCC(=O)NCc1ccccc1)c(=O)n(C)c(=O)n2C`, for which the survival was 77%.
Consider `CCN(CC)c1ccc(C=C2C(=O)c3ccccc3C2=O)c(O)c1`, for which the survival is 74%.
As for `CCc1ccccc1NC(=O)c1cc(S(=O)(=O)N2CCc3ccccc32)ccc1F`, the figure is 95%; as for `CCOC(=O)C1CCCN(c2c3c(nc4cc(-c5ccc(F)cc5)nn24)CCCC3)C1` (centres undefined), 76%.
Take `Cc1cccc(CNC(=O)c2ccc3c(c2)N(C)C(=O)C2CCCCN32)c1` (centres undefined): the survival is 0% (active).
Take `COc1cc(Nc2nc(SCc3ccccc3F)nc3ccccc23)cc(OC)c1`: the survival is 118%.
For the molecule `O=C(Cn1c(=O)nc(-c2ccccc2)c2cc(Cl)ccc21)Nc1ccc(F)c(Cl)c1`, the survival was 75%.
As to `Cc1cn2c(=O)cc(COC(=O)c3cccc(NC(=O)COc4ccccc4C)c3)nc2s1`, the survival is 85%.
Turning to `COc1ccc(NC(=O)CSc2ncc(-c3ccc(Cl)cc3)[nH]2)cc1OC`, the survival is 78%.
With `CCc1ccc(Nc2cc(C)nc3nc(Cc4ccc(Cl)cc4)nn23)cc1` the figure was 101%.
Take `Cc1ccc(N2CCN(c3cc(C)nc4c(-c5ccc(Cl)cc5)c(C)nn34)CC2C)cc1` (centres undefined): the survival is 55%.
As for `CCOC(=O)c1cnc2ccc(OC)cc2c1NCCc1ccccc1`, the figure is -2% (active); as for `COC(=O)c1csc(N)n1`, 95%; as for `CSc1ccc(C(=O)Nc2ccc(-c3nc4ccccc4s3)c(O)c2)cc1`, 32% (active).
As to `COc1ccc(/C=C/C(=O)Nc2sc3c(c2C(N)=O)CCC(C)C3)cc1OC` (centres undefined), the survival was 34% (active).
For `O=C(Nc1ccc(Cl)cc1)N1CCN(c2ccc3nnc(-c4ccc(F)cc4)n3n2)CC1`, the survival is 68%.
With `O=S(=O)(c1ccc(Br)cc1)N1CCOCC1` the figure was 94%; with `CCn1c(CNC(=O)c2ccc(OC)cc2)nnc1SCC(=O)Nc1cc(C)ccc1C`, 112%; with `Cc1ccc(C)c2c(N)c3c(nc12)CCCCC3`, 96%.
With `COc1ccc(C(=O)N2CCC(C(=O)Nc3ccc(Cl)cc3)CC2)cc1`, the survival was 127%.
Take `CCN(CC)c1ncccc1C(=O)NCc1cccs1`: the survival is 81%.
Consider `O=C1CCCc2cc(S(=O)(=O)NCC3CCC(C(=O)NCc4ccccc4Cl)CC3)ccc2N1` (centres undefined), for which the survival is 71%.
In the case of `Cc1cccc(-c2noc(-c3cccnc3NCc3ccco3)n2)c1`, the survival is 44% (active).
On to `O=C(Nc1ccc(-c2nc3ccccc3s2)c(O)c1)c1ccc(Br)cc1`, for which the survival was 87%.
As for `COc1ccc(NC(=O)c2c(NC(=O)c3ccncc3)sc3c2CCC(C(C)(C)C)C3)cc1` (centres undefined), the figure is 41% (active); as for `Cc1c(-c2ccc(Cl)cc2)c(=O)oc2c(CN3CCOCC3)c(O)ccc12`, 82%; as for `COc1cc(OC)cc(C(=O)Nc2cc(NC(=O)c3ccco3)ccc2OC)c1`, 83%.
On to `CCOC(=O)c1cnc2ccc(C(=O)OC)cc2c1Nc1ccc(N2CCOCC2)cc1`, for which the survival was 144%.
`Cc1ccc(CNC(=O)CN2CCN(Cc3ccc(F)cc3Cl)C2=O)cc1`: the survival is 79%.
As for `COc1ccc(-c2nnc(SCC(=O)Oc3cc(C)ccc3C)o2)cc1`, the figure is 67%; as for `Cc1ccc(C(=O)/C=C/c2cn(CC(O)CN3CCc4ccccc43)c3ccccc23)cc1` (centres undefined), 73%; as for `CCn1c2ccccc2c2nnc(SCCN3CCCCC3)nc21`, 82%.
With `Fc1ccc(C(NCCc2ccc(Cl)cc2)c2nnc(-c3ccccc3Cl)o2)cc1` (centres undefined), the survival was 26% (active).
With `COc1ccc(OC)c(NC(=O)c2ccc3c(Cl)c4c(nc3c2)CCCC4)c1` the figure was 82%.
As for `CC(C)CCn1c(=O)c2cccnc2n(CC(=O)Nc2ccccc2)c1=O`, the figure is 72%; as for `COc1ccccc1-c1cc(C(=O)Nc2cc(OC)c(OC)c(OC)c2)no1`, 25% (active).
As for `CCC(C)n1c(=O)c2sccc2n2c(CCCC(=O)N3CCN(c4ccccc4)CC3)nnc12` (centres undefined), the figure is 89%; as for `CCCc1cc(=O)[nH]c2nnc(SCCC(C)C)n12`, 90%; as for `O=C(NCCC1=CCCCC1)c1ccc2c(c1)N(Cc1ccc(Cl)cc1)C(=O)c1ccccc1S2=O` (centres undefined), 63%.
Consider `CCOc1ccc(C(=O)/C=C/c2cn(CC(O)CN3CCc4ccccc43)c3ccccc23)cc1` (centres undefined), for which the survival is 56%.
As to `Cc1ccc(-c2nc(C)c(CCNS(=O)(=O)c3ccc(F)c(C(F)(F)F)c3)s2)cc1`, the survival is -4% (active).
With `Cc1ccc(NC(=O)CSc2nc3nccnc3c(=O)n2CCc2c[nH]c3ccccc23)c(C)c1` the figure was 45% (active); with `CC1CCN(CC(=O)O)CC1`, 99%; with `Cc1oc2c(cc(NS(=O)(=O)c3ccc(C(C)C)cc3)c3ccccc32)c1C(=O)OCc1ccccc1`, 81%.
`COc1ccccc1OCc1nc(C#N)c(NCc2ccc(C)cc2)o1`: the survival is 83%.
As to `CC(C)Cc1nn2c(=O)cc(COC(=O)c3ccc4c(c3)OCO4)nc2s1`, the survival is 73%.
Take `CC(=O)C1=C(OC(=O)C(C)C)c2ccccc2S(=O)(=O)N1Cc1ccccc1`: the survival was 104%.
On to `Cc1cccc(C(=O)Nc2cc(-c3nc4cccnc4s3)ccc2C)c1`, for which the survival was 45% (active).
As for `CCC1CCCCN1CC(=O)N1CCCc2c1c(=O)oc1ccc(OCc3ccccc3)cc21` (centres undefined), the figure is 18% (active); as for `Cc1c(C(=O)N(C)C)sc2c1c(=O)n(-c1ccc(Cl)c(Cl)c1)c(=O)n2CC(=O)Nc1cccc(C(F)(F)F)c1`, 46% (active); as for `CCCCCn1c(CCCNC(=O)c2cccc(C)c2)nc2ccccc21`, 51%.
As for `COc1ccccc1NC(=O)C1=C(C)Nc2sc(C#N)c(N)c2C1c1ccco1` (centres undefined), the figure is 76%; as for `CCOc1ccc(N(CC)C(=O)c2cc3c(s2)-c2ccccc2OC3)cc1`, 76%; as for `CCCOc1ccc(C2C(=O)N(C3CCCCCC3)CC(=O)N2CCC2=CCCCC2)cc1OC` (centres undefined), 119%.
Take `COc1ccc(CNC(=O)CCc2c(C)nn(-c3ccc(N4CCCCC4)nn3)c2C)c(OC)c1`: the survival is 52% (active).
With `COc1ccc(CNC(=O)c2ccc(NC(=O)N3CCSc4ncccc43)cc2)cc1` the figure was 84%; with `Cc1cccc(NC(=O)Cn2c(=O)n(CCc3ccccc3)c(=O)c3sc4ccccc4c32)c1`, 105%; with `C=C(C)Cn1c(SCC(=O)Nc2ccccc2C)nc2sc3c(c2c1=O)CCCC3`, 126%.
For the molecule `CCCN(CCC)C(=O)Cn1c(=O)n(-c2cccc(C)c2)c(=O)c2c1c1cc(OC)ccc1n2C`, the survival was 64%.
With `COc1ccc(OCCn2c(C)nc3cc(C)c(C)cc32)cc1`, the survival was 57%.
As for `CCN(CC)C(=O)c1sc2c(c1C)c(=O)n(-c1ccc(C)c(C)c1)c(=O)n2CC(=O)Nc1ccc(OC)cc1OC`, the survival was 78%.
In the case of `CCOC(=O)c1c(C)sc(-c2c(-c3cc(C)ccc3C)[nH]c3c2c(=O)n(C)c(=O)n3C)c1O`, the survival is 105%.
Turning to `Cc1ccc(OCC(=O)Nc2cccc(-c3nc4ccccc4o3)c2C)cc1C`, the survival was 55% (active).
As for `COc1ccc(N2CCN(C(=O)c3cc4cc5ccc(Cl)cc5nc4o3)CC2)cc1`, the survival is 86%.
Regarding `COc1ccc(C)cc1-n1nnc(C(=O)Nc2cccc(SC)c2)c1C`, the survival was 86%.
